The results in this text go back to PubChem BioAssay (NCI).

Each structure is given as a SMILES string. Values joined by “and” are separate entries in the source; they are usually repeats but may differ in a detail not shown here. Equal entries are not always repeated. About 83,000 compounds went through this panel and 20% of them were active in at least one assay; those are over-represented in the sample as a whole.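 Each cell line was grown in a 96-well plate and treated with one concentration of compound for 48 hours. Values below 10 were considered active.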 Active and inactive are the calls of the source.

The assay has as its system KM12 colon. Briefly: NCI-60 one-dose screen, 48 h (100 = growth as untreated, 0 = no growth, -100 = all killed). The note with it: 10 µM unless noted.
Take `CN1CCN(Cc2ccc(NC(=O)c3cccc(C#Cc4c(N)ncc5ccc(F)cc45)c3)cc2C(F)(F)F)CC1`: the growth was -82.1% (active).
For the molecule `O=S(=O)(Nc1cc(Sc2cccc3cccnc23)c(O)c2ccccc12)c1ccc(F)cc1`, the growth was 16.5% (inactive).
For the molecule `CCOC(=O)c1cc2c(n1Cc1cc(OC)cc(OC)c1Br)-c1nc(NC(C)=O)sc1CCC2`, the growth was 67.6% (inactive).
In the case of `C#Cc1cc(C(=O)Nc2ccc(CN3CCN(C)CC3)c(C(F)(F)F)c2)ccc1C` it was 70.3% (inactive).
With `O=c1cc(N/N=C/c2ccc(F)cc2)c2cc(Cl)ccc2[nH]1`, the growth was 108% (inactive).
In the case of `COc1ccc(Nc2nn3c(SCC(=O)c4ccc(C)cc4)nnc3s2)cc1` it was 97.3% (inactive); in that of `Nc1ccccc1SC(CC(=O)c1ccccc1)c1ccc([N+](=O)[O-])cc1` (stereo not drawn), 79.1% (inactive) and 31.5% (inactive); in that of `O=C1/C(=C/c2ccc(-c3cccc(C(F)(F)F)c3)o2)SC(=S)N1CCc1ccc(O)cc1`, 54.9% (inactive).
Turning to `COc1cc2c(cc1OCCCOC1=C=C=C(c3ccc4c(c3)c3cc(-c5ccc(OCCCOc6cc7c(cc6OC)C(=O)N6CCC[C@H]6C=N7)cc5)ccc3n4S(=O)(=O)c3ccc(C)cc3)C=C1)N=C[C@@H]1CCCN1C2=O`, the growth was 42.1% (inactive).
With `CN1CCN(Cc2ccc(NC(=O)c3nc4ccc5[nH]ncc5c4c4c3CCCC4)cc2C(F)(F)F)CC1`, the growth was -73.4% (active).
`CCOC(=O)n1cc(-c2nonc2-c2cn(C)c3ccc(OC)cc23)c2cc(F)ccc21`: the growth is 77.7% (inactive).
For `CCOc1ccccc1NC(=O)c1cc2ccccc2cc1O`, the growth was 33.6% (inactive).
In the case of `C=C(CN1CC=CCC1)[C@@H]1CC[C@]2(COC(C)=O)CC[C@]3(C)[C@H](CC[C@@H]4[C@@]5(C)CC[C@H](O)C(C)(C)[C@@H]5CC[C@]43C)[C@@H]12` it was 106% (inactive); in that of `Cc1c(O)c(O)cc2c3c(oc12)CC(c1ccc2c(c1)OCO2)CC3=O` (stereo not drawn), 90.9% (inactive); in that of `O=c1c2c([nH]c3ccccc13)CCCC2`, 99.2% (inactive) and 19.7% (inactive).
In the case of `Clc1ccc(/C=N\N2CCCCCC2)cc1` it was 107% (inactive).
In the case of `CCOC(=O)c1nc2c3ccccc3cnn2c1C(=O)c1ccc(OC)cc1` it was 102% (inactive); in that of `COc1ccc(-c2nn3c(-c4cc(F)c(Cl)cc4Cl)nnc3s2)cc1`, 46.8% (inactive); in that of `O=C1C(=C(O)c2ccccc2)C(=O)c2ccccc21`, 104% (inactive).
For the molecule `O=C(Nc1ccccc1C(=O)N/N=C(\c1ccccc1)c1ccccn1)c1ccccc1`, the growth is 21.6% (inactive).
In the case of `COc1cc(-c2[nH]ncc2Nc2ccc(Cl)cc2)cc(OC)c1OC`, the growth was 63.5% (inactive).
In the case of `O=C([C@H]1C[C@H]1c1ccc(S(F)(F)(F)(F)F)cc1)N1CCN(c2cc(Cl)ccc2C(F)(F)F)CC1` it was 82.5% (inactive); in that of `Clc1ccc2c(NCCN3CCN(c4ccnc(N5CCCC5)n4)CC3)ccnc2c1`, 54.3% (inactive).
For the molecule `Cn1c(=O)c2c(nc(Nc3cc(=O)[nH]c(=O)[nH]3)n2Cc2ccccc2)n(C)c1=O`, the growth is 5.18% (active).
In the case of `Cc1ccc(S(=O)(=O)OC[C@@]2(C)CC[C@]3(C)CC[C@]4(C)C(=CC[C@@H]5[C@@]6(C)CCCNC(C)(C)[C@@H]6CC[C@]54C)[C@@H]3C2)cc1` it was -91.7% (active); in that of `Cc1nc(-n2[nH]c(=O)ccc2=O)sc1N=Nc1ccccc1`, 108% (inactive); in that of `CCCCC#Cc1c(/C=C(\CCCC)SCC)n(C)c(=O)[nH]c1=O`, 113% (inactive).
In the case of `O=C(CCN1CCOCC1)Nc1cccc(-n2cc(-c3ccncc3)c(-c3ccc(Cl)c(O)c3)n2)c1` it was 23.7% (inactive).
In the case of `CCOC(=O)c1cnn(CC(O)CC)c1NC(=O)NCc1ccccc1C(F)(F)F` (stereo not drawn) it was 103% (inactive); in that of `O=C(Nc1cc(C(F)(F)F)cc(C(F)(F)F)c1)c1cc(Cl)ccc1O`, -24.3% (active) and -33% (active); in that of `O=C(N/N=C/c1ccc(O)cc1O)c1cccc(Nc2ccnc(C(F)(F)F)c2)c1`, 34.7% (inactive).
Take `O=S(=O)(Nc1ccc(F)cc1)c1ccc(-c2cnc(C3CC3)o2)cc1`: the growth is 21.2% (inactive).
`Nn1c(-c2ccc(Cl)cc2)nc2c(-c3ccc(Cl)cc3)nc3ccc(Cl)cc3c2c1=O`: the growth was 36.9% (inactive).
As for `COc1ccc2c(c1)oc1c(C)c3c(c(C)c12)C(=O)N(Nc1ccccc1)C3=O`, the growth was 97.4% (inactive).
In the case of `Cc1cnc(C(=O)NNc2nc3sc4c(c3c(=O)[nH]2)C(C)CCC4)cn1` (stereo not drawn) it was 17.5% (inactive).
On to `COC(=O)c1nc(-c2ccc(C)cc2)oc1Sc1ccc(C)cc1`, for which the growth was 98.6% (inactive).
With `O=C1OCC2=C1C(c1cccc(C(F)(F)F)c1)c1cc3c(cc1N2CCO)OCCO3` (stereo not drawn), the growth is 16.9% (inactive).
Regarding `C=C(CNCCc1ccc(O)cc1)[C@@H]1CC[C@]2(CO)CC[C@]3(C)[C@H](CC[C@@H]4[C@@]5(C)CCC(NCCc6ccc(O)cc6)C(C)(C)[C@@H]5CC[C@]43C)[C@@H]12` (stereo partly drawn), the growth is -77.4% (active).
